# Experimental data reported in paper PMC4336329 (PLoS ONE, 2015).
# The campaign covered roughly 310,000 compounds. About 14,000 (4.5%) showed an effect of 50% or more. Effects have a minus sign here. This excerpt belongs to a sample that is enriched for strong results.
# Target: human ether-à-go-go-related gene (hERG) potassium channel (human, UniProt Q12809)
# Assay: primary screen, population patch clamp on CHO cells stably expressing hERG; higher = less effect of the substance
# 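Note: peak tail current of the secondary pulse compared with the same well before compound.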
# human ether-à-go-go-related gene (hERG) potassium channel, sequence (Q12809 whole entry, looked up): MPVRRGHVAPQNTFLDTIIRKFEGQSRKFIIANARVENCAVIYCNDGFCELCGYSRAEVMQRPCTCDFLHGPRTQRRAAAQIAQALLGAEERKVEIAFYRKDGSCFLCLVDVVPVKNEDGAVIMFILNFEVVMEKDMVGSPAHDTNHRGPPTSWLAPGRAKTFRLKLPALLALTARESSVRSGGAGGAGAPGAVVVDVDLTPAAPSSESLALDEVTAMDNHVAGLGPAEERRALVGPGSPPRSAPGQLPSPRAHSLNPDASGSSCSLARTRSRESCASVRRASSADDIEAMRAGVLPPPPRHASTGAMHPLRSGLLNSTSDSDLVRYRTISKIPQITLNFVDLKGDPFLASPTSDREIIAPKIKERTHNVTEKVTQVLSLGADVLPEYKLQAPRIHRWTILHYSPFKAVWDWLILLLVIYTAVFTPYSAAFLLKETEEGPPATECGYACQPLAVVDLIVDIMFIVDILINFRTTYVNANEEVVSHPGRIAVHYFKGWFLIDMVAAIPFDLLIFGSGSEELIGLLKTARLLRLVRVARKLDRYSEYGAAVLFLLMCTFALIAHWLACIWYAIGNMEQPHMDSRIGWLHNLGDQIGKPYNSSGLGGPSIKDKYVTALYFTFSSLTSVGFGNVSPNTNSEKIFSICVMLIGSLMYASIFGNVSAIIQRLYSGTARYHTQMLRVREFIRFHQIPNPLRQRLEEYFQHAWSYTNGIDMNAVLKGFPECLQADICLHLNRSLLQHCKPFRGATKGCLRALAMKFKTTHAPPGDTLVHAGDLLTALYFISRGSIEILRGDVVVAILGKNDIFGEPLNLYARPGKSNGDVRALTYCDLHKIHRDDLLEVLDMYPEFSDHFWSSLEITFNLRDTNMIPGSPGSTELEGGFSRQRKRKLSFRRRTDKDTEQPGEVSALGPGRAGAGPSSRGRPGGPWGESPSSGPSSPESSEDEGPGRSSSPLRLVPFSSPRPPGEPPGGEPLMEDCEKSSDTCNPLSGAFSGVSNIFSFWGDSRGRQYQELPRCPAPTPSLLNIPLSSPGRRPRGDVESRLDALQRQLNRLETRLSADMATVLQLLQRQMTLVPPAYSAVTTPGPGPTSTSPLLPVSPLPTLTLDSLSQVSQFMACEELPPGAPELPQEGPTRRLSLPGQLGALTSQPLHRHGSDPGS
row,Compound,"hERG current change (%, negative = inhibition) at 10uM [%]"
1,CC(C)Cc1ccc(CN2CCCC(NC(=O)c3ccnn3C)C2)cc1 (stereo not drawn),-68.7
2,CCOC(=O)c1n[nH]n(-c2cc(Cl)cc(Cl)c2)c1=O,25.7
3,CC1(c2nnc(Cc3ccccc3)o2)CC(c2ccc(C#N)cc2)=NO1 (stereo not drawn),-62.3
4,Cc1cc(N)n(C2CCN(C)CC2)n1,1.99
5,CCn1cc(C(=O)NCCCN2CCC(C)CC2)c(=O)c2cc(S(=O)(=O)N3CCOCC3)ccc21,-17.1
6,COc1cc(OC)c2c(-c3ccccc3)cc(=O)oc2c1C(CCN1CCCC1)c1ccc2c(c1)OCO2 (stereo not drawn),-46.9
7,O=c1/c(=C/c2ccco2)sc2nc(-c3ccccc3Br)nn12,12.7
8,O=C(c1ccc(CS(=O)Cc2ccc(Cl)cc2)o1)N1CCN(c2ccccc2)CC1 (stereo not drawn),-51.8
9,CCN(Cc1ccccc1)S(=O)(=O)c1ccc(C(=O)N(CCCN(C)C)c2nc3cc(OC)ccc3s2)cc1.Cl,-58.3
10,COc1cc(/C=C(\C#N)C(=O)NCC2CCCO2)ccc1OCCC(C)C (stereo not drawn),4.67
11,O=C(Nc1ccccc1Oc1cccnc1)C1CCCN(Cc2ccc(F)cc2)C1 (stereo not drawn),-36.2
12,Cn1cnc(S(=O)(=O)N2CCN(C(c3ccc(F)cc3)c3ccc(F)cc3)CC2)c1,-7.05
13,Cc1ccc2nc(NC(=O)c3ccc(Br)o3)sc2c1,20.6
14,CC(C)c1nnc(NC(=O)c2cnccn2)s1,16.2
15,CC(=O)Nc1ccccc1C(=O)C(=O)Nc1cccc(C(=O)NCc2ccc(C)cc2)c1,-58.3
16,Cl.OC(COCCC12CC3CC(CC(C3)C1)C2)CN1CCCCC1 (stereo not drawn),-40.1
17,O=C1N/C(=C\c2ccc(O)cc2)C(=O)c2ccccc21,-1.53
18,Cc1ccc(O)c(-c2cc(C(=O)Nc3c(C)n(C)n(-c4ccccc4)c3=O)[nH]n2)c1,8.4
19,C=CCN1CCN(C(=O)CCc2ccccc2)CC1,13.8
20,Cl.O=C(C(c1ccccc1)c1ccccc1)N1CCN(CC(O)COc2ccccc2)CC1 (stereo not drawn),-13.7
21,O=C(O)/C=C/C(=O)NNC(=O)c1ccccc1Br,2.8
22,O=C(C1CCN(c2nnc(-n3cccc3)s2)CC1)N1CCN(c2cccc(C(F)(F)F)c2)CC1,-22.8
23,CCOCCCNC(=O)CN1C(=O)/C(=C/c2ccccc2C)Sc2ccccc21,-8.45

row,Compound,"hERG current change (%, negative = inhibition) at 10uM [%]"
1,O=[N+]([O-])c1ccc(N2CCN(S(=O)(=O)c3ccccc3)CC2)cc1NCc1cccnc1,1.8
2,CCN(CC)CCCN=Cc1c(O)n(-c2ccccc2C)c(=O)c2ccccc12,-52.8
3,COc1ccc(-c2nc(CN3CCC(C(=O)NC4CCCC4)CC3)c(C)o2)cc1OC,-36.4
4,COc1ccc(C(=O)NCC(=O)OCC(=O)c2ccc3c(c2)NC(=O)CO3)cc1OC,-22
5,CC1CCCN(CCCOc2ccc([N+](=O)[O-])cc2)C1.O=C(O)C(=O)O (stereo not drawn),-74.7
6,COc1cnn(-c2ccccc2)c(=O)c1SCc1ccc(Cl)c(Cl)c1,-21.1
7,Cc1ccc(NC(=O)c2ccc(CSc3nnnn3C)cc2)cc1,-15.3
8,COc1ccc(N2CCN(C(=O)C3CCCN(S(=O)(=O)c4ccc(F)cc4)C3)CC2)cc1 (stereo not drawn),-39.2
9,N#Cc1nc(COc2cccc(Cl)c2)oc1N1CCCC1,-47.5
10,Cc1n[nH]c(C)c1CCCCOc1ccc([N+](=O)[O-])cc1,-16.4
11,CCOC(=O)c1oc2ccccc2c1CN1CC(C)OC(C)C1 (stereo not drawn),-0.576
12,CCCCN(C(=O)c1cccc(S(=O)(=O)N2CCCC2)c1)c1c(N)n(CCC)c(=O)[nH]c1=O,4.89
13,O=[N+]([O-])c1cccc(C(=Nc2cccc(Cl)c2)NO)c1,-20
14,CCC(C)(C)NC(=O)C(c1cccnc1)N(C(=O)c1csnn1)c1ccccc1 (stereo not drawn),-22.7
15,Cc1nc2c3ccccc3nc(NNC(=O)CCC(=O)N3CCN(c4ccccc4F)CC3)n2n1,-40.3
16,CSc1ccccc1OCc1cc(C(=O)NCCCc2ccccc2)no1,12.9
17,O=C(C1COc2ccccc2O1)N1CCN(c2ccccc2F)CC1 (stereo not drawn),9.47
18,CC(C(=O)Nc1ccc(C#N)cc1)N(C)CC(=O)Nc1ccccc1Br (stereo not drawn),-17
19,Cc1ccc(C(C)C)cc1OCC(=O)NNC(=O)Nc1ccccc1,28.3
20,O=C(COC(=O)c1cc(S(=O)(=O)N2CCCC2)ccc1O)Nc1ccc(S(=O)(=O)N2CCOCC2)cc1,23.6
21,Cc1ccc(C)c(-c2cc(C(=O)NC3CC3)c3ccccc3n2)c1,-61.1
22,CCOc1ccc(CC(=O)OCn2nnc3ccccc3c2=O)cc1,11.4
